This excerpt belongs to a sample that is enriched for hits.
DUX4 txn inh: DUX4-mediated transcription inhibition | activity change, negative = inhibition, % (no concentration beside the values) | 0.8% of 37,000 active | 293T-iDUX4 ZSCAN4-Gaussia luciferase reporter, 24 h; stronger effect = lower value;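 active = mean inhibition of at least 10% in the main channel, exceeding the control channel by a set limit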
Of the large screens only hits and unclear results are named; the others gave an inactive call; ! = not confirmed by another sample.

COc1ccc2c3c(n(C)c2c1)[C@H](CO)N(C(=O)c1ccc(F)cc1)CC31CCN(CC2CC2)CC1	none
COc1ccc(C(=O)Nc2ccc3c(c2)OC[C@H](C)NC[C@H](C)[C@H](OC)CN(C)C3=O)cc1	none
C[C@@H]1CCCCO[C@H](CN(C)Cc2ccc(C(=O)Nc3ccccc3N)cc2)[C@H](C)CN([C@@H](C)CO)C(=O)c2cc(N(C)C)ccc2O1	none
CN1c2ccc(C#Cc3ccccc3F)cc2[C@H]2[C@H](CCN2C(=O)c2cnccn2)[C@H]1CO	DUX4 txn inh -29
COc1ccc2c3c(n(C)c2c1)[C@@H](CO)N(C(=O)c1ccc(F)cc1)CC31CCN(CC2CC2)CC1	none
COc1ccc2c3c(n(C)c2c1)[C@H](CO)N(C)CC31CCN(S(=O)(=O)c2cn(C)cn2)CC1	none
CCCNC(=O)N1CC2(CN(Cc3ccccn3)C2)c2c(n(C)c3cc(OC)ccc23)[C@H]1CO	none
Cc1nn(C)cc1NC(=O)C[C@@H]1CC[C@H]2[C@H](COc3ccc(NC(=O)NC(C)C)cc3C(=O)N2C)O1	none
O=C(c1ccccc1)N1CC[C@@H]2[C@H]1c1cc(-c3ccc(F)cc3)ccc1N[C@@H]2CO	none
Cc1ccccc1S(=O)(=O)N1CCCCN2[C@@H](CO)[C@H](c3ccc(-c4cccc(F)c4)cc3)[C@@H]2C1	DUX4 txn inh -47
Cc1ccccc1S(=O)(=O)N(C)C[C@H]1OCc2ccccc2-c2ccccc2C(=O)N([C@H](C)CO)C[C@H]1C	none
C[C@H]1CN([C@@H](C)CO)C(=O)c2c(c3ccccc3n2C)-c2ccccc2CO[C@H]1CN(C)Cc1ccc(O)cc1	none
O=C(Cc1ccccc1)N1CC(=O)N2[C@@H](CO)[C@H](c3ccc(C#CCc4ccccc4)cc3)[C@@H]2C1	none
C[C@@H]1CN([C@@H](C)CO)S(=O)(=O)c2ccc(C#C[C@@H](C)O)cc2O[C@@H]1CN(C)Cc1ccc(-c2ccccc2)cc1	none
COc1ccc2c3c(n(C)c2c1)[C@H](CO)N(CC1CC1)CC31CN(C(=O)c2ccc(F)cc2)C1	DUX4 txn inh -37
CN(C)C(=O)c1cccc(-c2ccc(C3[C@@H]4CN(Cc5cocn5)C[C@H]3N4)cc2)c1 (stereo partly specified)	none
COc1ccccc1C#Cc1ccc2c(c1)[C@@H]1NCC[C@@H]1[C@H](CO)N2	DUX4 txn inh -23
CCC(=O)N1CC(=O)N2[C@H](C1)[C@H](c1ccc(C3=CCCCC3)cc1)[C@@H]2CO	none
COC(=O)[C@@H]1[C@@H](CO)[C@@H]2Cn3c(cccc3=O)[C@@H]2N1CC1CCOCC1	none
COc1ccc2c3c(n(C)c2c1)[C@@H](CO)N(Cc1ccccc1F)CC31CCN(C(C)=O)CC1	none
CCC(=O)N1CC[C@@H]2[C@@H](CO)N(C)c3ccc(-c4cccc(F)c4)cc3[C@@H]21	none
C/C=C/c1ccc([C@@H]2[C@@H](CO)N(C(=O)C3CCC3)C23CN(S(=O)(=O)CC)C3)cc1	none
C[C@@H]1CN([C@H](C)CO)C(=O)c2c(c3ccccc3n2C)-c2ccccc2CO[C@H]1CN(C)Cc1cccc(O)c1	none
CC[C@H]1CC=CC[C@H](C)Oc2ccccc2C(=O)N(C)[C@H](C(C)C)C(=O)N1 (mixture of isomers)	none
O=C(Nc1ccccc1)N1CC(=O)N2[C@H](C1)[C@H](c1ccc(-c3ccc(F)cc3)cc1)[C@@H]2CO	none
O=S(=O)(c1ccccc1)N1CCCCN2[C@@H](CO)[C@@H](c3ccc(C#CC4CCCC4)cc3)[C@@H]2C1	none
C[C@@H](O)C#Cc1ccc([C@H]2[C@H]3CN(S(=O)(=O)c4ccccc4)CCCCN3[C@H]2CO)cc1	none
COc1ccc(NC(=O)Nc2ccc3c(c2)[C@@H]2C[C@H](CC(=O)N[C@@H](C)c4ccccc4)O[C@H](CO)[C@@H]2O3)cc1	none
N#Cc1ccc(-c2ccc(C3[C@H]4CNC[C@@H]3N4C(=O)Nc3ccccc3F)cc2)cc1 (stereo partly specified)	none
CC(C)CC#Cc1ccc([C@@H]2[C@H](CO)N3CCCCN(S(=O)(=O)Cc4ccccc4)C[C@@H]23)cc1	none
COc1cccc(-c2ccc(C3[C@@H]4CN(S(=O)(=O)c5cn(C)cn5)C[C@H]3N4)cc2)c1 (stereo partly specified)	DUX4 txn inh -34!
C[C@@H]1CN([C@H](C)CO)C(=O)c2c(c3ccccc3n2C)-c2ccccc2CO[C@H]1CN(C)Cc1cccc(F)c1	DUX4 txn inh -35
OC[C@@H]1[C@H](c2ccc(C#Cc3ccccc3F)cc2)[C@H]2CN(CC3CCOCC3)CCCCN12	DUX4 txn inh -21
COc1ccc2c3c([nH]c2c1)[C@@H](CO)NCC31CN(S(=O)(=O)c2ccccc2)C1	none
COc1ccc(S(=O)(=O)N2[C@@H]3CNC[C@H]2C3c2ccc(-c3ccncc3)cc2)cc1 (stereo partly specified)	none
C[C@H](CO)N1C[C@H](C)[C@H](CN(C)Cc2ccc3c(c2)OCO3)OCc2ccccc2-c2ccccc2C1=O	none
C[C@@H]1CN([C@H](C)CO)C(=O)c2c(c3ccccc3n2C)-c2ccccc2CO[C@@H]1CN(C)Cc1ccc(O)cc1	none
COc1ccccc1CN1[C@@H]2CNC[C@H]1C2c1ccc(-c2ccncc2)cc1 (stereo partly specified)	none
C[C@@H]1CN([C@H](C)CO)C(=O)c2c(c3ccccc3n2C)-c2ccccc2CO[C@H]1CN(C)Cc1cccc2c1OCCCO2	DUX4 txn inh -31.8
C[C@@H]1CN([C@H](C)CO)C(=O)c2ccccc2-c2ccccc2CO[C@@H]1CN(C)CC1CC1	none
COc1ccc(C(=O)N2C[C@H]3[C@@H](c4ccccc42)[C@@H](CO)N3Cc2ccc(Cl)cc2)cc1	none
O=S(=O)(c1ccccc1)N1CCCCN2[C@H](CO)[C@@H](c3ccc(C#CC4CCCC4)cc3)[C@@H]2C1	none
COc1ccc(C#Cc2ccc3c(c2)[C@H]2[C@H](CCN2C(=O)c2ccccc2F)[C@H](CO)N3)cc1	DUX4 txn inh -32
C[C@@H]1CN([C@@H](C)CO)C(=O)c2ccccc2-c2ccccc2CO[C@@H]1CN(C)Cc1ccc(Cl)c(Cl)c1	DUX4 txn inh -31
O=S(=O)(c1ccccc1)N1CCCCN2[C@@H](CO)[C@H](c3ccc(C#CC4CCCC4)cc3)[C@@H]2C1	none
Cc1ccccc1S(=O)(=O)N1C[C@@H]2N[C@H](C1)C2c1ccc(-c2cccc(C#N)c2)cc1 (stereo partly specified)	DUX4 txn inh -71!
CCC(=O)N1[C@@H](CO)[C@H](c2ccccc2)C12CN(C(=O)c1ccc(F)cc1)C2	none
COc1cccc(C#Cc2ccc3c(c2)[C@H]2[C@H](CCN2C(=O)c2ccccc2F)[C@H](CO)N3)c1	DUX4 txn inh -28
Cc1ccccc1S(=O)(=O)N1CCCCN2[C@H](C1)[C@@H](c1ccc(-c3cccc(F)c3)cc1)[C@@H]2CO	none
O=C(c1cccc(F)c1)N1CC[C@@H]2[C@H]1c1cc(-c3ccccc3F)ccc1N[C@@H]2CO	none
O=C(C[C@H]1CC[C@@H]2[C@H](COC[C@@H](O)CN2C(=O)Nc2ccc(Cl)c(Cl)c2)O1)NCc1ccncc1	none
